Consider one molecule from the supplement of paper PMC8728848.

Many of the other results were omitted from the sample, so the strongest signals are more common in it than they were.

Holding throughout (experiment): glycan array binding signal (z-score within array); higher = stronger binding
Holding throughout (details): glycan notation: IUPAC condensed, linker removed

In assay [1] the target is GlcNAc(b1-2)Man(a1-3)[GlcNAc(b1-2)Man(a1-6)]Man(b1-4)GlcNAc(b1-4)[Fuc(a1-6)]GlcNAc. The essentials: (§1)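 Glycan array data came from 3228 arrays in the Consortium for Functional Glycomics database, and only arrays with an available protein sequence were kept. Glycan names were put into IUPAC-condensed notation, and columns mapping to the same glycan were averaged. The binding signal is a within-array Z-score, averaged across arrays of one protein sequence run at different concentrations or buffers and across linkers. A negative Z-score can be read as non-binding.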

For assay [2], the target named is GlcNAc(b1-3)Gal(b1-4)GlcNAc(b1-2)Man(a1-3)[GlcNAc(b1-3)Gal(b1-4)GlcNAc(b1-2)Man(a1-6)]Man(b1-4)GlcNAc(b1-4)GlcNAc. The essentials:
as §1

For assay [3], the target named is GlcNAc(b1-3)Gal(b1-4)GlcNAc(b1-3)Gal(b1-4)GlcNAc(b1-2)Man(a1-3)[GlcNAc(b1-3)Gal(b1-4)GlcNAc(b1-3)Gal(b1-4)GlcNAc(b1-2)Man(a1-6)]Man(b1-4)GlcNAc(b1-4)GlcNAc. The essentials:
as §1

Assay [4] addresses GlcNAc(b1-3)Gal(b1-4)GlcNAc(b1-3)Gal(b1-4)GlcNAc(b1-2)Man(a1-3)[GlcNAc(b1-3)Gal(b1-4)GlcNAc(b1-3)Gal(b1-4)GlcNAc(b1-2)Man(a1-6)]Man(b1-4)GlcNAc(b1-4)[Fuc(a1-6)]GlcNAc. In short, it runs like this: as §1
Assay [5] concerns the target GlcNAc(b1-3)Gal(b1-4)GlcNAc(b1-3)Gal(b1-4)GlcNAc(b1-2)[GlcNAc(b1-3)Gal(b1-4)GlcNAc(b1-3)Gal(b1-4)GlcNAc(b1-6)]Man(a1-6)[GlcNAc(b1-3)Gal(b1-4)GlcNAc(b1-3)Gal(b1-4)GlcNAc(b1-2)Man(a1-3)]Man(b1-4)GlcNAc(b1-4)[Fuc(a1-6)]GlcNAc. The essentials: as §1
The target of assay [6] is Man(a1-2)Man(a1-6)[Man(a1-3)]Man(a1-6)[Man(a1-2)Man(a1-2)Man(a1-3)]Man. The essentials: as §1
In assay [7] the target is Neu5Ac(a2-3)Gal(b1-3)GalNAc(b1-4)[Neu5Ac(a2-8)Neu5Ac(a2-3)]Gal(b1-4)Glc. In short, it runs like this:
as §1

Assay [8] deals with Neu5Ac(a2-3)Gal(b1-3)GlcNAc6S. The essentials: as §1
Assay [9] concerns the target Neu5Ac(a2-3)Gal(b1-3)]Neu5Ac(a2-3)Gal(b1-4)]GlcNAc. The essentials:
as §1

In assay [10] the target is Neu5Ac(a2-3)Gal(b1-4)GlcNAc(b1-6)[Gal(b1-3)]GalNAc. The essentials:
as §1

In assay [11] the target is Neu5Ac(a2-6)GalNAc(b1-4)GlcNAc. The essentials:
as §1

In assay [12] the target is Neu5Ac(b2-6)Gal(b1-4)GlcNAc. In short, it runs like this:
as §1

In the next assay the target is Neu5Ac(b2-6)GalNAc. The essentials:
as §1

Assay [13] concerns the target Neu5Gc(a2-3)Gal(b1-4)GlcNAc(b1-3)Gal(b1-4)GlcNAc(b1-2)Man(a1-3)[Neu5Gc(a2-3)Gal(b1-4)GlcNAc(b1-3)Gal(b1-4)GlcNAc(b1-2)Man(a1-6)]Man(b1-4)GlcNAc(b1-4)GlcNAc. In short, it runs like this:
as §1

For assay [14], the target named is Neu5Gc(a2-8)Neu5Gc(a2-3)Gal(b1-4)GlcNAc. The essentials:
as §1

B1: InvD YPIII (Yersinia pseudotuberculosis), B1JSC0 (protein)
chain: MIKYFSFFKKPEPIVGILPNRQSHHILPTHIRRVAWGTLLLQLFIPLSVSFSPAIAAMKASKADTMVSYSSTEPYVLGSGETVAMVAKKYGITVDELKKINIYRTFSRPFTALTTGDEIDIPRKASPFSVDNNKDNRLSVENTLAGHAVAGATALSNGDVAKSGERMVRSAASNEFNNSAQQWLSQFGTARVQLNINDDFHLDGSAADVLIPLYDNEKSILFTQLGARNKDSRNTVNMGAGVRTFQGNWMYGANTFFDNDLTGKNRRIGVGAEAWTDYLKLSANNYFGITDWHQSRDFIDYNERPANGYDLRAEAYLPSYPQLGGKAMYEKYRGDDVALFGKDNRQKNPHAITAGVNYTPIPLVTIGAEHRAGKGGQNDSNINFQLNYRLGETWQSHIDPSAVAASRTLAGSRYDLVERNNHIVLDYQKQNLVRLSLPDSLAGDPFSQLSVTAQVTATHGLERIDWQSAELMAAGGVLKQTSKNGLEITLPEYQMNRTGGNSYILNAIAYDTQGNASSQASMLITVNAQKINIANSTLVAVPINIEANNSDTSVVTLTLKDDNNIPVTGQDVTFLSPLGTLSAMTDSGNGVYTATLTAGTVSGTTAVSSNINGSALDMTPATVTLNGNSGELSITHSMLVAAPVNIEANGSDTSVVTLTLRDSNNNPVTGQTVTFAGTLGTLGAVTEGSSGVYTATLTAGIMVGTSSITASVNSTALGVTPATVTLNGDSGNLSTTNSTLVAAPVNIEANSSDTSVVTLTLRDNNNNPVTGQTVVFTSTLGTLGNVTEQASGVYTATLTAGTVSGVASLSVSVGGNALGVTPATVTLNGDSGNLSTTNSTLVAAPVNIEANSSDTSVVTLTLRDNNNNPVTGQTVNFAGTLGTLGTVSEGSSGVYTTTLTAGTVAGVASLSVNVGGNALGVTPATVTLNGNSGNLSATNSTLVAAPVNIEANSSDTSVVTLTLRDNNNNPVTGQTVAFTSTLGTLGNVTEQASGVYTATLTAGTVSGVASLSVSVNSNALGVTPATVTLNGDSGNLSTTNSTLVAAPVNIEANSSDTSVVTLTLRDNNNNPVTGQTVAFTSTLGTLGNVTEQASGLYTATLTAGTVSGVASLSVNVGGNALGVTPATVTLNGDSGNLSATNSTLVAAPVNIEANSSDTSVVTLTLRDNNNNPVTGQTVAFTSTLGTLGNVTEQASGLYTATLTAGTVSGVASLSVNVGGTALGVTPATVTLNGDSGNLSTTNSTLVAAPVNIEANSSDTSVVTLTLRDNNNNPVTGQTVAFTSTLGTLGNVTEQASGLYTATLTAGTVSGVASLSVSVNSTALGVTPATVTLNGDSGNLSTTNSTLVAAPVNIEANSSDTSVVTLTLRDNNNNPVTGQTVAFTSTLGTLGNVTEQASGVYTATLTAGTVAGVASLSVNVGGNALGVTPATVTLNGDSGNLSTTNSTLVAAPVNIEANSSDTSVVTLTLRDNNNNPVTGQTVAFTSTLGTLGNVTEQASGVYTATLTAGTVSGVASLSVSVGSSALGVTPATVTLNGDSGNLSTTNSTLVAAPVNIEANNSDTSVVTLTLRDNNNNPVTGQTVAFTSTLGTLGNVTEQASGVYTATLTAGTVSGVASLSVSVNSNALGVTPATVTLNGDSGNLSTTNSTLVAAPVNIEANSSDTSVVTLTLRDNNNNPVTGQTVVFTSTLGTLGNVTEQASGLYTATLTAGTVSGVASLSVSVGGNALGVTGNITLAPGALDAARSILAVNKPSINADDRIGSTITFTAQDAQGNAITGLDIAFMTDLENSQIMTLVDHNDGTYTANINGTQTGIANIAVQSSGATIAGLAATMVTITPGAWNTTQATPVMTVALPITTCQSSSGVYKRYYIGIVTHELYDNYGNEISGILTYNLGAGRYTTVTSQNSSVSGSNGLTRRSNSPVSHFILTSDAYTSQAACYAERIANVNVTITVTAITDDFKTSAVNKVFILGTGSN
For B1, the “glycan array binding signal (z-score)” value was 0.422 in [1]; -0.006 in [2]; 5.11 in assay [3]; 2.68 in assay [4]; 4.27 in [5]; -0.216 in assay [6]. In addition, the “glycan array binding signal (z-score)” value in [7] is -0.165; in assay [8], -0.22; in assay [9], 0.034; in [10], 0.162; in assay [11], -0.312; in assay [12] it was -0.095. Moreover, the entries for the “glycan array binding signal (z-score)” value (with Neu5Ac(b2-6)GalNAc; in assay [13]; in assay [14]) were 0.163, 0.122 and -0.373, respectively.
